Screens (PubChem)
Sampled rows, rich in hits. Any-hit rate of the full collection: about 2.4%.
LT uptake inh: qHTS Assay for Anthrax Lethal Toxin Internalization; Cells, anthrax lethal toxin internalization, FRET ratio (460/530); Potency, µM (series often up to 40 µM), for inactives: at the highest dose activity change, negative = inhibition, actives largely listed as inhibitors; 70,000 tested, 0.67% active; AID 912, 2007; also: % is scaled to controls: 0 for no effect and ±100 for the full control effect; nearly all actives have a fitted effect of over 50% in size
AmpC inh det: Promiscuous and Specific Inhibitors of AmpC Beta-Lactamase (assay with detergent) | purified AmpC, nitrocefin hydrolysis with detergent | P00811 | 71,000 tested, 0.09% active | Potency, µM (highest dose often 28.7 µM), for inactives: top-dose activity change, negative = inhibition; active = well fitted curve in the direction sought with a large enough effect; inconclusive = small, poorly fitted or top-dose-only effect; also: % is scaled to controls: 0 for no effect and ±100 for the full control effect
Target sequence (P00811 whole entry, looked up): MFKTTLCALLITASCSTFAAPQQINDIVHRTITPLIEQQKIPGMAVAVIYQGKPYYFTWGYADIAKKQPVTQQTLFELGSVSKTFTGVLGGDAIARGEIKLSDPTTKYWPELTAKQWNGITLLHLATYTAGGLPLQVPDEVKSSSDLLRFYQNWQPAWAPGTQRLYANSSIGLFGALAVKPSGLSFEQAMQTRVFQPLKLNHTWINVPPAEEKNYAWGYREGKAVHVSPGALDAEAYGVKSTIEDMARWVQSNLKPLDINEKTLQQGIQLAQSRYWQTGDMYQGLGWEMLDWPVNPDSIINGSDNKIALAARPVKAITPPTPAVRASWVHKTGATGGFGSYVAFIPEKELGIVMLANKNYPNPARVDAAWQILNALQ
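E. coli AmpC (5.3 nM) in 20 mM phosphate pH 7.0 with 0.01% Triton X-100, preincubated 15 min RT with compound; nitrocefin (2 uL of 800 uM stock) hydrolysis followed by 480 nm absorbance every 20 s over 4 min.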
SmPrx2 inh: Schistosoma Mansoni Peroxiredoxins (Prx2) | S. mansoni Prx2 activity coupled to TGR/GSH (TGR is thioredoxin glutathione reductase), NADPH fluorescence loss, qHTS | Potency, µM | 65,000 tested, 0.07% active
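Prx2 inhibition was measured as reduced NADPH consumption when electrons flowed from NADPH through TGR and glutathione to Prx2 and H2O2. Plates were read kinetically over 8 min; enzyme reagents were held at 4 deg C during dispensing.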
AmpC nodet inh: Promiscuous and Specific Inhibitors of AmpC Beta-Lactamase (assay without detergent); AmpC nitrocefin hydrolysis, absorbance 480 nm, no detergent; Potency, µM (titrated, usually from 28.7 µM), for inactives: at the highest dose activity change, negative = inhibition; P00811; 71,000 tested, 1.8% active; AID 585, 2007; also: % of control where 0% means no effect
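AmpC, 20 mM phosphate pH 7.0; 15 min cpd preinc, RT; start with nitrocefin (800 uM stock); A480 kinetic read, 20 s intervals, 4 min. No-enzyme wells = negative control.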
* hit, by the source's call; ? = inconclusive; · = not tested or not shown; ! = not confirmed by another sample; [ ] = remark or other dose. Unless noted, calls follow the shape of the full dose curve. Potency is read from the fitted curve at half-maximal effect.

SMILES | LT uptake inh | AmpC inh det | SmPrx2 inh | AmpC nodet inh
CC1CCN(S(=O)(=O)c2ccc(NC(=O)Cn3nnc(-c4ccccc4)n3)cc2)CC1 | ? | -6% | >57 | -13%
Cn1c(NC(=O)c2cccc(Cn3cc(Cl)cn3)c2)nc2ccccc21 | 9% | -2% | >57 | -4%
O=C(Oc1ccc2c3c(c(=O)oc2c1)CCCC3)c1ccco1 | ? | 6% | 55* | 2%
COc1ccc(CNC(=O)Nc2cccs2)cc1OC | -21% | -4% | >57 | -7%
COCc1cc(C)nc(N2CCN(c3ccccc3)CC2)c1C#N | 10µM* | 17% | >57 | 10%
COc1ccc(NC(=O)Nc2cccc(C)n2)cc1 | -13% | 10% | >57 | 4µM*[single pt active]
CCn1ncc(C2=NOC(C(=O)Nc3c(C)nn(Cc4ccc(F)cc4)c3C)C2)c1C (configuration not stated) | -14% | 18% | >57 | 48%
CC(C)N(Cc1nc2ccccc2[nH]1)C(C)C | -10% | 9% | >57 | 4µM*[single pt active]
Oc1cccc(Nc2nc(NCC3CCCO3)c3ccccc3n2)c1 (configuration not stated) | -22% | -1% | >57 | 10µM*
COc1cccc(NC(=O)c2ccc(CN3CCN(c4ccccc4)CC3)cc2)c1 | 10µM* | -5% | >57 | 32%
COc1ccc(-n2c(=O)c(C)nc3cnc(N(C)C)nc32)cc1 | 10µM* | 0% | >57 | 20%
[N-]=[N+]=Nc1ccc(C(=O)CSC[C@@H](NC(=O)CC[C@@H](N)C(=O)O)C(=O)NCC(=O)O)cc1 | -7% | -5% | >57 | 6%
Cc1ccc(Cn2ccc(NC(=O)c3cc(-c4ccc(F)cc4)on3)n2)cc1 | -6% | 7% | >57 | 7.9µM*
Nc1c2c(nc3ccccc13)CCCC2 | 32µM*! | 9% | >57 | -13%
Cc1cc(N2CCN(C)CC2)nc2ccc(NC(=O)c3ccc4c(c3)OCO4)cc12 | ? | -2% | >57 | 84%
c1ccc2c(c1)nnn2CN1CCOCC1 | -4%[8 µM] | -4%[5.75 µM] | >57 | 1%[5.75 µM]
CCCCNc1nc(C)nc2c1nc(-c1ccccc1)n2C1CCN(Cc2ccccc2)C1 (configuration not stated) | 13µM* | 10% | · | 96%
CC(C)(C)c1ccc(S(=O)(=O)/C=C\C#N)cc1 | ? | -6% | >57 | 1%
CC(C)C(=O)C(C)(C)CCc1ccccn1 | ? | -2%[5.75 µM] | >57 | -4%[5.75 µM]
CC(C)[C@H](NC(=O)OC(C)(C)C)c1nnc(S(=O)(=O)Cc2c(F)cccc2Cl)o1 | · | 0.79µM* | >57 | 1.3µM*
C[C@@]1(C(=O)O)CCC[C@@H]1C(=O)O | -1%[8 µM] | 0%[5.75 µM] | >57 | -1%[5.75 µM]
CCOc1ccc(C2C(C#N)=C(N)SC(N)=C2C#N)cc1OCC | 1% | -1% | >57 | 5%
Cc1ccc(NC(=O)c2c(-c3c(F)cccc3Cl)noc2C)cc1F | 10µM* | -2% | · | -18%
O=C(C1CCCN(S(=O)(=O)c2cccnc2)C1)N1CCN(c2ccccn2)CC1 (configuration not stated) | ? | 12% | >57 | 4µM*[single pt active]
Cc1cccc(-c2nc(CS(=O)CC(=O)N3CCCCC3)c(C)o2)c1 (configuration not stated) | -3% | 16% | >57 | 4µM*[single pt active]
SMILES | LT uptake inh | AmpC inh det | SmPrx2 inh | AmpC nodet inh
O=c1[nH]c(SCc2ccccc2Cl)nc2c1cnn2-c1ccccc1 | ? | 8% | >57 | 7.9µM*
CC(=O)C1=C(C)NC(SCC(=O)c2ccc(Cl)c(Cl)c2)=C(C#N)C1c1ccco1 (configuration not stated) | ? | 6% | · | -4%
Cc1cccc(CNc2ncnc3ccc(-c4ccccc4CN(C)C)cc23)c1 | -18% | 5% | >57 | 85%
Cc1ccc(-c2nc(CS(=O)CC(=O)NCCCN3CC(C)CC(C)C3)c(C)o2)cc1 (configuration not stated) | -7% | 14% | >57 | 4µM*[single pt active]
Cc1ccc(S(=O)(=O)OC2CCN(C)CC2)cc1 | -6%[8 µM] | -4%[5.75 µM] | >57 | -4%[5.75 µM]
OB(O)c1ccc(Br)cc1 | -13% | · | · | ·
CC(/C=C/C=C(C)/C=C/C(=O)O)=C\C=C\C=C(C)\C=C\C=C(C)\C=C\C(=O)O | -4% | 7% | · | 36%
Cn1nc(-c2ccc(Cl)cc2)c2cc(C(=O)NCCCN3CCOCC3)sc21 | 2.5µM* | 13% | >57 | 124%
O=C=NC1CCCCC1 | -3% | 14% | · | -3%
O=C(O)CN(CC(=O)O)c1ccccc1 | -9%[8 µM] | -2%[5.75 µM] | >57 | -5%[5.75 µM]
Cc1ccc(NC(=O)C2CCCN(S(=O)(=O)c3ccc4c(c3)oc(=O)n4C)C2)nc1 (configuration not stated) | 3% | 14% | >57 | 4µM*[single pt active]
CN1CCN(c2cc(-c3ccc(N(C)C)cc3)ncn2)CC1 | 7% | 11% | >57 | 34%
Cn1c(Cn2c(=O)sc3ccccc32)nnc1SCC(=O)Nc1ccc(Cl)cc1 | 8% | 11% | >57 | 4µM*[single pt active]
COc1cc(OC)c(C(=O)Oc2ccc3c(c2)OCO3)cc1OC | ? | -2% | >57 | 47%
O=C(CSc1nnc(CNc2ccc(Cl)cc2)o1)Nc1nc2ccccc2s1 | -4% | 0% | >57 | 4µM*[single pt active]
CSc1nc2ccccc2n1CC(=O)Nc1ccccc1 | 16µM* | 4% | · | 6%
Cc1oc(-c2ccc(Cl)cc2)nc1CS(=O)CC(=O)NCCN1CCCC1 (configuration not stated) | -17% | 12% | >57 | 4µM*[single pt active]
COc1cc2c(cc1OC)-c1c(OC)c(OC)c(CO)c3c1[C@H](C2)N(C)CC3 | 0% | 0% | >57 | 20%
COc1ccc(S(=O)(=O)c2c(N)n(Cc3ccco3)c3nc4ccccc4nc23)cc1 | ? | -1% | >57 | 13µM*
CN(CCNC(=O)c1cc2c(=O)n(C)c3ccccc3c2n1C)Cc1ccccc1 | 3.2µM* | 6% | >57 | 120%
O=C(O)CC1Sc2ccccc2NC1=O (configuration not stated) | -7% | -1% | >57 | -6%
CC(C)OC(=O)Nc1ccc(Oc2c(F)c(F)c(F)c(F)c2F)cc1 | · | -2% | >57 | 16µM*[single pt active]
O=C(NCC1CCCO1)C1CCN(S(=O)(=O)N2CCCC2)CC1 (configuration not stated) | 8% | 2% | >57 | -3%
CCCCOC(=O)C1[C@H]2C(=O)N(CCc3ccccc3)C[C@]23C=C[C@H]1O3 (some centres not stated) | 12% | -1% | >57 | 17%
COc1ccccc1NC(=O)Cn1nnc(-c2ccccc2NC(=O)c2ccco2)n1 | -5% | 4% | >57 | -21%
O=C(NCCc1ccccc1)C1CCCN(S(=O)(=O)c2cccnc2)C1 (configuration not stated) | -1% | -1% | >57 | 3%
CCOC(=O)N1CCC(NC(=O)C2CCCN(S(C)(=O)=O)C2)CC1 (configuration not stated) | ? | -4% | >57 | -6%
C[N+]1(C)C[C@@H](O)C[C@@H]1C(=O)[O-] | -24%[3.58 µM] | -2%[12.8 µM] | >57 | -4%[12.8 µM]
